In PubChem BioAssay (Tox21):
Records with an inconclusive call do not appear. The source made the active and inactive calls. Unless noted, calls follow the shape of the dose curve; as a rule, active = well fitted curve in the direction sought with a large enough effect in the repeat runs; inconclusive = weak or mixed curves; inactive = no such curve, though single readings can be large; an effect the other way counts as inactive or inconclusive. Positions of bridges follow the written chain, without caps; N, C: chain ends. Non-standard residues stand in square brackets, D forms with d. Residues, ends and D or L forms follow the SMILES beside them. *: point of attachment. X1 = CC[C@@H](C)[C@@H](N)C1=N[C@H](C(=O)*)CS1; d(aIle) = CC[C@H](C)[C@@H](N)C(=O)O; dOrn = NCCC[C@@H](N)C(=O)O

Columns and labels:
[1] = qHTS assay for small molecule agonists of the p53 signaling pathway (AID 651631; calls by dose curve; also: nearly all actives have a fitted effect of over 15% in size; also: potency is read from the fitted curve at half-maximal effect)
How it was run: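 Beta-lactamase reporter activity under p53 response elements was quantified in HCT-116 cells by FRET fluorescence, following 16 h incubation with test compounds at 37 °C and 2 h substrate development at room temperature.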

[2] = qHTS assay for small molecules that induce genotoxicity in human embryonic kidney cells expressing luciferase-tagged ATAD5 (AID 651632); also: nearly all actives have a fitted effect of over 15% in size
How it was run: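 Reporter cells (HEK293T) express luciferase-tagged ATAD5, a protein that accumulates after DNA damage. Treat 16 hr at 37C/5% CO2, add Amplite, wait 30 min at RT, and read luminescence.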

[3] = qHTS assay for small molecule agonists of the p53 signaling pathway - cell viability (AID 651633; calls by dose curve; also: nearly all actives have a fitted effect of over 30% in size; also: potency is read from the fitted curve at half-maximal effect)
How it was run: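 p53RE-bla cells were treated with compound for 16 hours at 37 C. Cytotoxicity was then measured as CellTiter-Glo luminescence after 30 min at room temperature.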

[4] = qHTS assay for small molecules that induce genotoxicity in human embryonic kidney cells expressing luciferase-tagged ATAD5 - cell viability (AID 651634; calls by dose curve; also: nearly all actives have a fitted effect of over 25% in size; also: potency is read from the fitted curve at half-maximal effect)
How it was run: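 Seeding of 2,000 HEK293T ATAD5-luciferase cells per well preceded pin-tool compound transfer. Plates sat 15.5 hr at 37C under 5% CO2, then fluorescence was read after 30 min with CellTiter-Fluor.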

[5] = qHTS assay for small molecule disruptors of the mitochondrial membrane potential - cell viability (AID 720634; calls by dose curve;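 also: human HepG2 liver cancer cells; series mostly up to about 83 µM; nearly all actives have a fitted effect of over 20% in size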)
How it was run: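 Measuring cytotoxicity alongside mitochondrial potential, the screen quantified ATP by luminescence in HepG2 cells after 1 hr compound incubation and a 30 min room-temperature CellTiter-Glo step.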

[6] = qHTS assay for small molecule disruptors of the mitochondrial membrane potential (AID 720635)
How it was run: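 HepG2 cells exposed to compound 1 hr at 37C, then Mito-MPS dye 30 min. Ratio read of aggregate (540/590 nm) versus monomer (490/535 nm) fluorescence.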

[7] = qHTS assay to test for compound auto fluorescence at 590 nm (red) in HepG2 cells (AID 720674)
How it was run: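 HepG2 cells, 2,000 per well in MEM with 10% FBS, attached overnight at 37 C, then got 23 nL compound or DMSO. After 1 hr at 37 C, 5% CO2, red fluorescence was read at 540/590 nm against Rose Bengal sodium as reference.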

[8] = qHTS assay to test for compound auto fluorescence at 460 nm (blue) in HEK293 cells (AID 720678)
How it was run: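 Intrinsic compound fluorescence is recorded in live HEK293 cultures after overnight incubation at 37C, 5% CO2, using excitation 405 nm and emission 460 nm. Values are referenced to triamterene.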

[9] = qHTS assay to test for compound auto fluorescence at 590 nm (red) in HEK293 cells (AID 720679)
How it was run: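 Red autofluorescence, HEK293 cells: 2,000 cells/well; attach 4-5 hr 37C; add 23 nL cpd or DMSO; incubate o/n 37C 5% CO2; read Ex540/Em590; Rose Bengal sodium reference.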

[10] = qHTS assay to test for compound auto fluorescence at 535 nm (green) in HepG2 cells (AID 720675)

Measured: Potency

FC(F)(F)COCC(F)(F)F
not listed: [10]
inactive: all other assays above

Cc1cc(Br)ccc1NC(=O)CCl
active: [1] 8.63 µM | [3] 43.3 µM | [4] 54.5 µM
not listed: [6] | [10]
inactive: all other assays above

CO/N=C(\C(=O)N[C@@H]1C(=O)N2C(C(=O)O)=C(C[N+]3(C)CCCC3)CS[C@H]12)c1csc(N)n1
not listed: [7]
inactive: all other assays above

CC(=NCc1ccccc1)c1ccccc1O
not listed: [7]
inactive: all other assays above

CC(C)CCC[C@@H](C)[C@H]1CC[C@H]2[C@@H]3CC=C4C[C@@H](O)CC[C@]4(C)[C@H]3CC[C@]12C
not listed: [10]
inactive: all other assays above

O=C[C@H](O)[C@@H](O)[C@@H](O)[C@H](O)CO
not listed: [6]
inactive: all other assays above

COc1cc2c(c(OC)c1OC)-c1c(cc3c(c1OC)OCO3)C[C@@H](C)[C@](C)(O)C2
not listed: [10]
inactive: all other assays above

O=C1c2c(O)cccc2[C@H]([C@@H]2O[C@H](CO)[C@@H](O)[C@H](O)[C@H]2O)c2cc(CO)cc(O)c21
not listed: [7]
inactive: all other assays above

CN(C)CCC(O)(c1ccccc1)c1ccccc1Cl (centres undefined)
not listed: [10]
inactive: all other assays above

CC1(C)S[C@@H]2[C@H](NC(=O)[C@@H](NC(=O)N3CCNC3=O)c3ccccc3)C(=O)N2[C@H]1C(=O)O
not listed: [10]
inactive: all other assays above

CC[C@@H](C)[C@@H](N)C1=N[C@H](C(=O)N[C@@H](CC(C)C)C(=O)N[C@@H](CCC(=O)O)C(=O)N[C@@H](C(=O)N[C@@H]2CCCCNC(=O)[C@@H](CC(N)=O)NC(=O)[C@@H](CC(=O)O)NC(=O)[C@@H](Cc3cnc[nH]3)NC(=O)[C@@H](Cc3ccccc3)NC(=O)[C@@H]([C@H](C)CC)NC(=O)[C@@H](CCCN)NC2=O)[C@@H](C)CC)CS1 (X1-LE[d(aIle)][dK][dOrn][dI][dF][dH][dD][dN]; lactam 4-C)
not listed: [10]
inactive: all other assays above

CC(C)(O/N=C(\C(=O)N[C@@H]1C(=O)N2C(C(=O)[O-])=C(C[n+]3ccccc3)CS[C@H]12)c1csc(N)n1)C(=O)O
not listed: [7]
inactive: all other assays above

C=CC1=C(C(=O)O)N2C(=O)[C@@H](NC(=O)/C(=N\O)c3csc(N)n3)[C@H]2SC1 (stereo in doubt)
not listed: [10]
inactive: all other assays above

CN1C(=O)C[C@@H](C(=O)N[C@@H](Cc2cnc[nH]2)C(=O)N2CCC[C@H]2C(N)=O)NC1=O
not listed: [10]
inactive: all other assays above

CC12CCC(C1)C(C)(C)C2=O (centres undefined)
not listed: [10]
inactive: all other assays above

O=C1CCC(c2ccccc2)(C2CCN(Cc3ccccc3)CC2)C(=O)N1 (centres undefined)
not listed: [7]
inactive: all other assays above

CCCOC(=O)c1ccccc1O
not listed: [7]
inactive: all other assays above

CC(=O)Nc1ccc(OC(C)=O)cc1
not listed: [7]
inactive: all other assays above

CS(=O)(=O)c1ccc([C@@H](O)[C@@H](COC(=O)CN)NC(=O)C(Cl)Cl)cc1
not listed: [7]
inactive: all other assays above

c1ccc(-n2cnnn2)cc1
not listed: [7]
inactive: all other assays above
